According to PubChem BioAssay:

These compounds were tested against Torsin-1A-interacting protein 1 (Homo sapiens) (UniProt Q5JTV8) (assay: compound microarray binding of lysate hLAP1 – cell lysate, small-molecule microarray, COS7 lysate, 635/667 nm fluorescence, primary screen (AID 1116)). Settings: 635 nm fluorescence, higher = more signal.
Sequence of Torsin-1A-interacting protein 1 (Homo sapiens) (Q5JTV8 whole entry, looked up): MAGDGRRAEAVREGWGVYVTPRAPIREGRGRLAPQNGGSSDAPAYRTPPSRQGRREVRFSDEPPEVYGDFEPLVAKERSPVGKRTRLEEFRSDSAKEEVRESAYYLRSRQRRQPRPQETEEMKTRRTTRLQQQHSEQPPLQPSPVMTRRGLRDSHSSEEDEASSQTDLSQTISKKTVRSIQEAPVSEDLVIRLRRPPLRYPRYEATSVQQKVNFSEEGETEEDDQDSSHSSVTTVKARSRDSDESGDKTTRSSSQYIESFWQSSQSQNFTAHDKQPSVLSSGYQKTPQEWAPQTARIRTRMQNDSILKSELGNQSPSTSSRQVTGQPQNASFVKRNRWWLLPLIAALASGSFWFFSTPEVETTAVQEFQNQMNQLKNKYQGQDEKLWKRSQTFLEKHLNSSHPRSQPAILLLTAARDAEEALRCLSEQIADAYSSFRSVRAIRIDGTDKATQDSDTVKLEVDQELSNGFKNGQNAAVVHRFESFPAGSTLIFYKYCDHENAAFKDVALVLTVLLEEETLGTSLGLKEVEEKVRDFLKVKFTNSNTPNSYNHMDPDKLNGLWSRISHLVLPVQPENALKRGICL

SMILES	composite z-score
COc1cc(NN2C(C(O)c3ccc(I)cc3)C=CC3C(=O)N(c4ccccc4)C(=O)C32)cc(OC)c1OC (stereo not given)	1.64
Cc1ccc([C@H]2C(C(=O)O)=C[C@@H](C(C)(C)C)N2S(=O)(=O)c2ccc(C)cc2)cc1	1.4
CC(C)OC(=O)CC(=O)CC(O)c1ccc([N+](=O)[O-])cc1 (stereo not given)	0.47
NC(=O)N1C(=O)C2C(C1=O)C1C=C(CCCO)C2C(C2CC2)N1Cc1cccc(OC(F)(F)F)c1 (stereo not given)	0.691
CC(CO)N1C(=O)[C@@H]2[C@H]3C(=O)OCC=C[C@H]3OC23C=CCN(c2ccc(Cl)cc2)C(=O)[C@@H]13 (stereo not given in full)	-1.67
NC(=O)[C@@H]1[C@H]2C(=O)O[C@H](c3ccccc3)[C@H](c3ccccc3)N2[C@H](c2ccc(OCCO)cc2)[C@@]12C(=O)Nc1ccc(C#CCCO)cc12	0.628
CCOC(=O)C[C@H]1[C@H](OC(=O)c2ccc(C(=O)c3ccccc3)cc2)[C@@H](NC(=O)CC(C)C)c2cc(OCCCO)ccc2N1C(=O)Cc1ccc(OC)cc1	0.812
COCCCNC(=O)[C@@]1(c2ccc([N+](=O)[O-])cc2)CC(=O)N(CC23CC4CC(CC(C4)C2)C3)[C@@H]1c1ccc(CO)cc1I	0.157
C=C(/C(=C/C[C@@H](OC(C)=O)c1ccc(CO)o1)c1cc(C(=O)OC)ccc1OC)C(C)C	-0.144

Each compound was assayed against Alpha-bungarotoxin (Bungarus multicinctus) (UniProt P60615) (assay: compounds binding labelled alpha-BTX control protein – biochemical, small-molecule microarray, Alexa647 label, 635/667 nm fluorescence, artefact control for SMM control protein annotation, profiling panel (AID 1117)). Settings: alpha-BTX-A647 binding fluorescence, higher = more signal.
Sequence of Alpha-bungarotoxin (Bungarus multicinctus) (P60615 whole entry, looked up): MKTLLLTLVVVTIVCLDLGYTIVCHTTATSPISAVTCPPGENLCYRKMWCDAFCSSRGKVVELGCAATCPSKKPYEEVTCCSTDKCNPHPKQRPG

SMILES	composite z-score
Cc1nc2cc(Br)ccc2c(=O)n1Cc1cccc(O)c1	-0.0871
C=C[C@@H](C)[C@H](O)c1ccc(OCCO)cc1	-1.16
C=CCN1C(=O)[C@]2(O[C@H](CCO)[C@@H]([Si](C)(C)c3ccc(OC)cc3)[C@@H]2C)c2cc(NC(=O)c3ccc(OC)cc3)ccc21	0.732
CCOC(=O)C[C@H]1[C@H](OC(=O)c2cc3ccccc3oc2=O)[C@@H](NC(=O)c2ccc3ccccc3c2)c2cc(OCCCO)ccc2N1C(=O)Cc1ccc(OC)cc1	0.259
COc1ccc(C#Cc2ccc3c(c2)[C@]2(C(=O)N3)[C@H](c3ccc(OCCO)cc3)N3[C@H](c4ccccc4)[C@H](c4ccccc4)OC(=O)[C@H]3[C@@H]2C(=O)N2CCc3cc(OC)c(OC)cc3C2)cc1	0.841
COC(=O)c1c2oc(c1C(=O)OC)C(=O)N1CCC[C@H]1Cn1nncc1CN(Cc1ccccc1)C(=O)N[C@H](CO)CC2	-0.524
COC(=O)C(CC#Cc1ccc2c(c1)[C@]1(C(=O)N2)[C@H](c2ccc(O)cc2)N2[C@H](c3ccccc3)[C@H](c3ccccc3)OC(=O)[C@H]2[C@@H]1C(=O)N1CCCCCCC1)C(=O)OC	2.18
C=C[C@H](C)[C@H](OC(=O)Nc1ccc(OC)cc1)c1ccc(OCCO)cc1	-1.79
[N-]=[N+]=NC[C@H](Cc1ccccc1)NC(=O)c1ccccc1	0.0961
COc1ccc([Si](C)(C)[C@H]2[C@H](CC(=O)N3Cc4ccccc4C[C@H]3CO)O[C@@]3(C(=O)N(Cc4ccc(N5C(=O)c6cccc7cccc5c67)cc4)c4ccccc43)[C@@H]2C)cc1	0.609
COc1ccc([Si](C)(C)[C@H]2[C@H](CC(=O)N3CCC[C@H]3CO)O[C@@]3(C(=O)N(Cc4ccc(N5CCC5=O)cc4)c4ccccc43)[C@@H]2C)cc1	1.79
C=CCNC(=O)[C@H]1[C@@H]2C(=O)O[C@@H](c3ccccc3)[C@@H](c3ccccc3)N2[C@@H](c2ccc(OCCO)cc2)[C@]12C(=O)Nc1ccc(C#CCNC(N)=O)cc12	2.07
C=CCC(OC(C)=O)[C@@H]1[C@@H](N(Cc2cccc3ccccc23)C(=O)Cc2ccc(F)cc2)c2cc(OCCCO)ccc2N1C(=O)c1ccc(-c2ccccc2)cc1 (stereo not given in full)	-0.395
CC1CC/C=C\[C@H]2OC34C=CCN(CCN5CCOCC5)C(=O)[C@H]3N(C(C)CO)C(=O)[C@@H]4C2C(=O)O1 (stereo not given in full)	-0.807
C=CCN1C(=O)[C@]2(O[C@H](CCO)[C@@H]([Si](C)(C)c3ccc(OC)cc3)[C@@H]2C)c2cc(N3C(=O)COc4ccccc43)ccc21	0.429
CN(C)C(=O)[C@]1(CCS(=O)(=O)c2ccccc2)N=C(c2ccc(OCCCO)cc2)O[C@@H]1c1ccccc1	0.915
Cc1ccccc1C(O)C1C=CC2C(=O)NC(=O)C2N1Nc1ccc(Cl)cc1Cl (stereo not given)	0.0072
O=C1c2ccccc2[C@](Cc2ccccc2I)(C(=O)NC2CC2)[C@H](c2ccc(CO)cc2)N1Cc1ccccc1C(F)(F)F	0.968

SMILES	composite z-score
Cc1ccc(C(C)CC(O)C2C=CC3C(=O)N(c4ccccc4)C(=O)C3N2Nc2ccc(C#N)cc2)o1 (stereo not given)	1.17
COc1ccc([Si](C)(C)[C@H]2[C@H](CCO)O[C@@]3(C(=O)N(Cc4ccccc4)c4ccc(N5C(=O)c6ccccc6Oc6ccccc65)cc43)[C@@H]2C)cc1	0.178
COCCOC(=O)N1C(=O)[C@@]2(c3cc(C#CC4=CCCCC4)ccc31)[C@H](C(=O)N1CCCCCCC1)[C@H]1C(=O)O[C@H](c3ccccc3)[C@H](c3ccccc3)N1[C@@H]2c1ccc(OCCO)cc1	0.845
CC(C)[C@H]1NC(=O)[C@@]23C(=O)N[C@@H](Cc4ccccc4)C2[C@H](C)[C@@]2(C)O[C@H]2C3/C=C/C/C=C\CNC(=O)[C@H](Cc2ccccc2)NC1=O (stereo not given in full)	0.807
CC(C)=CCCC(C)=CC(O)C1C=CC2C(=O)N(c3ccccc3)C(=O)C2N1Nc1ccccc1F (stereo not given)	0.529
CC(C)C[C@@H]1NC(=O)CNC(=O)[C@@]23C(=O)N[C@@H](Cc4ccccc4)C2[C@H](C)[C@@]2(C)O[C@H]2C3/C=C/C/C=C\CNC1=O (stereo not given in full)	0.985
COC(=O)[C@@]1(Cc2ccc(F)cc2)[C@H]2c3cc(C(=O)N(C)C)n(Cc4ccc(O)c(OC)c4)c3C[C@H]2CN1C(=O)c1ccccc1	0.412
C=C(COC)C(=O)CC[C@@H](OC(=O)c1cccnc1)c1ccccc1OCCO	-0.387
CN(C)CCCNC(=O)[C@@H]1c2ccccc2C(=O)N(C2CCCCC2)[C@H]1c1ccc(CO)cc1	0.233
COc1cc(NN2C(C(O)c3ccc(I)cc3)C=CC3C(=O)N(c4ccccc4)C(=O)C32)cc(OC)c1OC (stereo not given)	1.68
Cc1ccc([C@H]2C(C(=O)O)=C[C@@H](C(C)(C)C)N2S(=O)(=O)c2ccc(C)cc2)cc1	1.43
CC(C)OC(=O)CC(=O)CC(O)c1ccc([N+](=O)[O-])cc1 (stereo not given)	-0.292
NC(=O)N1C(=O)C2C(C1=O)C1C=C(CCCO)C2C(C2CC2)N1Cc1cccc(OC(F)(F)F)c1 (stereo not given)	-0.187
CC(CO)N1C(=O)[C@@H]2[C@H]3C(=O)OCC=C[C@H]3OC23C=CCN(c2ccc(Cl)cc2)C(=O)[C@@H]13 (stereo not given in full)	-1.94
NC(=O)[C@@H]1[C@H]2C(=O)O[C@H](c3ccccc3)[C@H](c3ccccc3)N2[C@H](c2ccc(OCCO)cc2)[C@@]12C(=O)Nc1ccc(C#CCCO)cc12	1.13
CCOC(=O)C[C@H]1[C@H](OC(=O)c2ccc(C(=O)c3ccccc3)cc2)[C@@H](NC(=O)CC(C)C)c2cc(OCCCO)ccc2N1C(=O)Cc1ccc(OC)cc1	0.118
COCCCNC(=O)[C@@]1(c2ccc([N+](=O)[O-])cc2)CC(=O)N(CC23CC4CC(CC(C4)C2)C3)[C@@H]1c1ccc(CO)cc1I	1.22
C=C(/C(=C/C[C@@H](OC(C)=O)c1ccc(CO)o1)c1cc(C(=O)OC)ccc1OC)C(C)C	-0.0861
